Drawing on PubChem BioAssay (NCI), this text covers growth for 27 molecules.

This is part of a sample that, as a whole, favours compounds with a hit. Of some 83,000 tested, about 20% had one in any assay.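 Compound tested at a single concentration for 48 hours in 96-well plates; a percent growth value below 10 was scored as active.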 Unmarked numbers belong to inactive results. The source made the active and inactive calls.

Holding throughout (experiment): NCI-60 one-dose screen, 48 h (100 = growth as untreated, 0 = no growth, -100 = all killed)
Settings in all cases: 10 µM unless noted

The subject of experiment [1] is SR leukemia.
In experiment [2] the test system is RPMI-8226 leukemia.
Experiment [3] has as its system OVCAR-8 ovarian.
Experiment [4] relates to OVCAR-5 ovarian.
The subject of experiment [5] is OVCAR-4 ovarian.
The test system of experiment [6] is SK-OV-3 ovarian.
The test system of experiment [7] is IGROV1 ovarian.
The subject of experiment [8] is OVCAR-3 ovarian.
In experiment [9] the test system is HS 578T breast.
The test system of experiment [10] is NCI/ADR-RES ovarian.

For the molecule `CC(C)(C)c1cc(-c2nc3ccc(N4CCN(CCO)CC4)cc3[nH]2)cc(C(C)(C)C)c1O`, the growth in [1] was -16% (active); in experiment [2], 1.15% (active); in experiment [3], 83.8%; in experiment [4] it was 90.6%; in experiment [5] it was 76.7%; in experiment [6], 84%. For the same molecule, the growth was 82.7% in experiment [7], 72.7% in experiment [8], 67% in [9] and 93.2% in [10].
On to `COc1cccc2nc(Nc3ccc(NC(=O)c4ccc5ncccc5c4)cc3)ccc12`, for which the growth in [1] was 65.7%; in experiment [2], 33.4%; in experiment [3] it was 72.3%; in experiment [4] it was 99.3%; in experiment [5], 89.7%; in experiment [6], 86.4%. Besides, the growth in experiment [7] is 105%; in [8], 105%; in experiment [9], 66.7%; in experiment [10], 86%.
For the molecule `COc1cc(C(=O)N2CCN(C(=O)c3ccco3)CC2)c(N)cc1OCc1ccccc1`, the growth in experiment [1] is 86.5%; in experiment [2], 71.9%; in [3] it was 99.8%; in [4], 107%; in experiment [5], 92.9%; in experiment [6] it was 113%. Moreover, the growth in experiment [7] is -5.4% (active); in experiment [8], 105%; in [9], 91.9%; in [10] it was 102%.
On to `CCOP(=O)(CCN1CCN(CCCCCOc2cc3c(cc2OC)C(=O)N2CCC[C@H]2C=N3)CC1)OCC`, for which the growth was 28.7% in experiment [1]; -10.5% (active) in [2]; 83.4% in experiment [3]; 106% in experiment [4]; 87.8% in [5]; 118% in experiment [6]. Moreover, the growth is -26% (active) in experiment [7], 119% in experiment [8], 84.5% in experiment [9] and 88.5% in [10].
For `Cc1cc(Nc2nc(-c3ccncc3)nc3ccccc23)n[nH]1`, the growth in experiment [1] was 18.3%; in experiment [2], 91.6%; in experiment [3], 101%; in [4], 87.1%; in experiment [5], 52.4%; in experiment [6], 22.8%. For the same molecule, the growth was 16.3% in [7], 67.2% in experiment [8], 22.6% in [9] and 86.4% in experiment [10].
Turning to `COc1cc(C2C=C(C)N=C3SC(C)=NN32)cc(OC)c1OC` (stereo not given), the growth was 96.3% in experiment [1]; 108% in experiment [2]; 104% in [3]; 95.9% in experiment [4]; 104% in [5]; 92.5% in experiment [6]. Besides, the growth is 101% in [7], 106% in experiment [8], 114% in experiment [9] and 101% in experiment [10].
For `COc1ccc(-c2nnc(COc3ccc(NS(=O)(=O)c4ccc(OC)cc4)cc3F)o2)cc1`, the growth in [1] is 50.6%; in experiment [2], 43.4%; in [3], 82.5%; in experiment [4], 94.2%; in experiment [5], 57.3%; in [6], 83.9%. Further, the growth in [7] is 84.5%; in experiment [8], 76.7%; in [9], 88.2%; in experiment [10] it was 55.3%.
Turning to `COc1ccc(-c2nnc(COc3ccc(NC(=O)Nc4ccc(Cl)c(C(F)(F)F)c4)cc3F)o2)cc1`, the growth in experiment [1] is -30.1% (active); in experiment [2], -26.2% (active); in experiment [3], 14.5%; in experiment [4], 8.75% (active); in [5], 20.2%; in experiment [6] it was 22.1%. The growth in [7] was 26%; in [8] it was -0.826% (active); in [9], 19.1%; in experiment [10], 5.91% (active).
As to `CCCCCCCCCCC/C=C\C[C@H](O)C/C=C1/C(=O)C=C[C@@H]1C/C=C\CCCC(=O)OC`, the growth in experiment [1] is 6.46% (active); in experiment [2], -10.2% (active); in experiment [3] it was 7.18% (active); in [4], 21.9%; in experiment [5] it was -1.25% (active); in [6], 26.8%. Also, the growth in [7] was -15.9% (active); in experiment [8] it was -46.2% (active); in experiment [9], 18%; in [10], 9.04% (active).
In the case of `Cc1ccc2nc(SCn3nnc4ccccc4c3=O)[nH]c2c1`, the growth was 112% in experiment [1]; 94.4% in experiment [2]; 109% in experiment [3]; 89.5% in experiment [4]; 78.4% in [5]; 103% in experiment [6]. The growth in [7] was 83.7%; in experiment [8], 104%; in experiment [9], 107%; in [10] it was 88.8%.
`Cc1cc(C)c2c(=O)[nH]c(SCC(=O)Nc3cccc(S(=O)(=O)N(C)C)c3)nc2n1`: the growth was 70.8% in [1]; 87.5% in [2]; 106% in experiment [3]; 97.4% in experiment [4]; 105% in experiment [5]; 103% in experiment [6]. The growth in experiment [7] is 40.6%; in experiment [8], 111%; in [9] it was 122%; in experiment [10], 105%.
As to `COc1ccccc1OCC(=O)Nc1sc2c(c1C(N)=O)CCC2`, the growth in [1] was 65.2%; in experiment [2], 66.2%; in experiment [3] it was 76.9%; in experiment [4], 107%; in [5], 83.2%; in [6] it was 69.9%. Besides, the growth in [7] was -10.4% (active); in [8], 92.1%; in [9] it was 55.5%; in experiment [10], 79.1%.
In the case of `CCCC1OC(c2ccc(C(C)C)cc2)OCC1CC` (stereo not given), the growth is 91.7% in experiment [1]; 104% in [2]; 96.7% in [3]; 101% in experiment [4]; 112% in experiment [5]; 85.5% in [6]. For the same molecule, the growth is 112% in experiment [7], 107% in experiment [8], 99.6% in experiment [9] and 105% in experiment [10].
Consider `O=S(=O)(NCCCNc1cc(-c2cn(-c3ccccc3)nc2-c2cccc(O)c2)ccn1)c1cccc(F)c1`, for which the growth is 35% in experiment [1]; 32% in [2]; 39.8% in [3]; 68.3% in experiment [4]; 50.2% in experiment [5]; 72% in [6]. Moreover, the growth in experiment [7] is 53.8%; in experiment [8] it was 65.6%; in experiment [9], 41.7%; in experiment [10] it was 49.3%.
`O=C(Nc1ccc(F)cc1)c1cc([N+](=O)[O-])ccc1O`: the growth was 83.7% in experiment [1]; 32.4% in experiment [2]; 76.2% in experiment [3]; 86.1% in [4]; 70.5% in experiment [5]; 84% in experiment [6]. In addition, the growth was 66.3% in [7], 56.1% in experiment [8], 64% in [9] and 72.9% in experiment [10].
With `Cc1ccc(S(=O)(=O)OC2COCOC2C(OS(=O)(=O)c2ccc(C)cc2)C2OCOCC2OS(=O)(=O)c2ccc(C)cc2)cc1` (stereo not given), the growth was 96.2% in experiment [1]; 107% in experiment [2]; 103% in [3]; 101% in experiment [4]; 118% in experiment [5]; 107% in experiment [6]. The growth was 110% in [7], 110% in experiment [8], 107% in experiment [9] and 110% in experiment [10].
Consider `COc1ccc(N=C2NN=C(c3ccc(F)cc3)CS2)cc1OC`, for which the growth in [1] was 53%; in [2] it was 74.4%; in experiment [3], 105%; in experiment [4] it was 85.7%; in experiment [5], 103%; in experiment [6], 104%. For the same molecule, the growth in [7] is -11.7% (active); in experiment [8], 96.6%; in [9], 110%; in experiment [10] it was 97.6%.
Consider `Nc1c(C(=O)Nc2ccccc2)sc2nc3c(cc12)CN(Cc1ccccc1)CC3`, for which the growth in experiment [1] was 55.6%; in experiment [2], 79.6%; in [3], 74.8%; in experiment [4], 78.5%; in experiment [5] it was -14.7% (active); in experiment [6], 39.2%. Further, the growth is 77.9% in experiment [7], 56.6% in experiment [8], 11.1% in experiment [9] and 71% in [10].
Regarding `CCOc1ccc(/C=C/C=N/NC(N)=S)cc1`, the growth is 70.4% in [1]; 39.7% in experiment [2]; 100% in [3]; 90.9% in [4]; 73.2% in [5]; 110% in experiment [6]. Moreover, the growth in experiment [7] is 53.5%; in experiment [8], 73.7%; in experiment [9], 95.3%; in [10], 82.6%.
For the molecule `c1ccc2c(c1)Oc1ccccc1C2C1c2ccccc2Oc2ccccc21`, the growth in experiment [1] is 86.3%; in [2] it was 103%; in experiment [3], 101%; in experiment [4], 89.7%; in experiment [5], 84%; in experiment [6], 105%. The growth in [7] is 91.5%; in experiment [8], 98.4%; in experiment [9], 99.6%; in [10], 95.3%.
For `COc1ccc(/C=C/C(=O)c2cc(OC)c(OC)c(OC)c2)cc1OCc1cn(Cc2ccc(F)cc2)nn1`, the growth in experiment [1] was 3.34% (active); in experiment [2], 1.66% (active); in experiment [3] it was 15%; in [4], 50.4%; in experiment [5], 43.4%; in [6], 76.6%. Besides, the growth in experiment [7] was 85.9%; in experiment [8], 21.7%; in experiment [9], 82.6%; in experiment [10], 16.5%.
Regarding `O=C(CNC(=O)c1cccc2ccccc12)Nc1ccccc1Oc1ccccc1`, the growth is 13.1% in experiment [1]; 19.8% in experiment [2]; 13.4% in [3]; 52.4% in experiment [4]; 36% in [5]; 23.3% in experiment [6]. Also, the growth is 32.1% in experiment [7], -30.5% (active) in experiment [8], 29.9% in experiment [9] and 10.3% in [10].
Take `CC(C)(C)OC(=O)N[C@@H](Cc1ccccc1)C(=O)N(Cc1ccccc1)C1(C(=O)NCc2ccccc2)CCN(Cc2ccccc2)CC1`: the growth in experiment [1] was -0.167% (active); in experiment [2], 22.8%; in [3] it was 22.6%; in experiment [4] it was 31.1%; in experiment [5], 24.2%; in [6], 69.9%. Moreover, the growth is 59.1% in [7], 48.5% in experiment [8], 71.5% in experiment [9] and 12.1% in [10].
In the case of `COc1cc(CCn2nnc3c(NCCCCO)ncnc32)cc(OC)c1`, the growth is 96.4% in [1]; 95.7% in experiment [2]; 101% in experiment [3]; 121% in [4]; 99.2% in experiment [5]; 111% in experiment [6]. Also, the growth is 109% in experiment [7], 107% in [8], 101% in [9] and 104% in experiment [10].
`COc1cc(/C=C/C(=O)c2ccccc2O)ccc1OCCCOc1cc2c(cc1OC)C(=O)N1CCC[C@H]1C=N2`: the growth is -13.8% (active) in [1]; -21.7% (active) in experiment [2]; 18.1% in experiment [3]; 0.483% (active) in experiment [4]; -2.17% (active) in experiment [5]; 33.1% in experiment [6]. Also, the growth in experiment [7] is -65.8% (active); in [8], -3.51% (active); in experiment [9], 37.8%; in experiment [10] it was 19.3%.
Take `Oc1ccc(N=Cc2ccccc2)cc1`: the growth is 30.9% in experiment [1]; 55.4% in [2]; 86.8% in experiment [3]; 104% in [4]; 79.7% in experiment [5]; 119% in experiment [6]. For the same molecule, the growth was 97.1% in [7], 7.09% (active) in experiment [8], 103% in [9] and 101% in [10].
In the case of `O=Nc1c(-c2c(O)[nH]c3ccc([N+](=O)[O-])cc23)[nH]c2ccc(O)cc12`, the growth was 0.378% (active) in experiment [1]; -7.92% (active) in experiment [2]; 7.71% (active) in experiment [3]; 110% in experiment [4]; 19.7% in experiment [5]; -9.52% (active) in experiment [6]. The growth in [7] was 6.36% (active); in experiment [8] it was 4.31% (active); in [9], 1.21% (active); in experiment [10], 42%.
